PubChem BioAssay AID686978 (National Center for Advancing Translational Sciences (NCATS), 2013)
Hit rate of the full screen: of about 420,000 compounds, about 64,000 (15%) were called active. Not shown: some 27% with an inconclusive outcome. Calls follow the shape of the dose curve; as a rule, active = well fitted inhibition curve with a large enough effect; inconclusive = small, poorly fitted or top-dose-only effect; inactive = flat fitted curve, though single readings scatter. These entries were drawn from the full list. Entries that show only a call come without a potency.
Potency is read from the fitted curve at half-maximal effect.

Assay: qHTS for Inhibitors of human tyrosyl-DNA phosphodiesterase 1 (TDP1): qHTS in cells in absence of CPT; also: nearly all actives have a fitted effect of over 55% in size
Settings: DT40 Tdp1-/- hTDP1 cells, no CPT, ATP luminescence, 48 h; activity change, negative = growth inhibition: at 46.2 µM (top of the series)
In short: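 Growth of hTDP1-complemented DT40 Tdp1-knockout cells is measured by ATP luminescence after at least 48 hr compound exposure at 37 °C, with DMSO substituting for the 20 nM CPT used in the parallel screen.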
For O=C1CCC/C=C\C[C@@H](CC(=O)N(CCO)Cc2ccccc2)C(=O)NCCO1, the Potency was “inactive”. With O=CN1CCN(C(=O)c2ccc3c(c2)OCO3)CC1 the Potency was “inactive”. In the case of Cc1cc(-c2nc(C)c(-c3nnc(SCC(=O)Nc4ccccc4)n3C)s2)no1, the Potency is reported as “inactive”. With CC(=O)c1c(C)[nH]c(C(=O)OCC(=O)Nc2c(C)n(C)n(-c3ccccc3)c2=O)c1C the Potency was “inactive”. With Cc1cc(=O)[nH]c(SCc2cc(Cl)ccc2OC(F)F)n1 the Potency was “inactive”. In the case of CC1CCC2CCCCC2N1C(=O)c1cc([N+](=O)[O-])cc([N+](=O)[O-])c1 (stereo not given), the Potency is reported as 18.4 µM (active). For Cc1cc(C)c(NC(=O)c2cc3sc(Cl)cc3n2C)c(C)c1, the Potency was “inactive”. In the case of COc1ccc(N(C)C(=O)CCS(=O)(=O)c2cccc3nsnc23)cc1, the Potency is reported as “inactive”. For O=C(NCc1ccccc1)C1=C[C@@H](C2CCCCC2)C[C@@H](OCc2ccc(CO)cc2)O1, the Potency was 16.4 µM (active). For O=C(Nc1ccc(F)c([N+](=O)[O-])c1)C1CCCO1 (stereo not given), the Potency was “inactive”. With CC(C)(C)n1cnnc1Sc1ccc([N+](=O)[O-])cn1 the Potency was “inactive”. With COc1cccc(NC(=O)C2CCN(c3cc(C)nc4c(-c5ccc(Cl)cc5)c(C)nn34)CC2)c1 the Potency was “inactive”. In the case of COc1cccc2cc(S(=O)(=O)c3ccc(C)cc3)/c(=N/NS(=O)(=O)c3ccc(C)cc3)oc12, the Potency is reported as “inactive”. In the case of COc1cccc(/C=N/NC(=O)c2[nH]nc3c2CCc2ccccc2-3)c1O, the Potency is reported as 2.91 µM (active). For O=C(Nc1ccnc(-c2ccncc2)n1)c1cccs1, the Potency was “inactive”. With Cc1cccc(C)c1NC(=O)C(Cl)C(=O)c1ccccc1 (stereo not given) the Potency was 7.31 µM (active). For CCc1c(C)c2c(C)[nH]nc2oc1=O, the Potency was “inactive”. In the case of CCn1c(CNC(=O)c2cc(OC)c(OC)c(OC)c2)cc2cc(C)ccc21, the Potency is reported as 13 µM (active). For COC(=O)CSc1nc2ccccc2c(=O)n1Cc1ccccc1, the Potency was “inactive”. With NS(=O)(=O)c1ccc(NC(=O)COC(=O)c2ccco2)cc1 the Potency was “inactive”. With O=[n+]1c2c(n([O-])c3cc(Br)ccc31)CCC2 the Potency was “inactive”. In the case of O=C(CN1C(=O)c2ccccc2S1(=O)=O)NC1CCCCC1, the Potency is reported as “inactive”. For O=C(COc1ccc(S(=O)(=O)NCCc2ccccc2)cc1)N1CCCC1, the Potency was “inactive”. For COc1cc(-c2cc(C(=O)OCC(=O)Nc3ccc4c(c3)OCO4)c3ccccc3n2)cc(OC)c1OC, the Potency was “inactive”. For O=C(Nc1ccc(NC(=O)c2cccs2)cn1)c1ccco1, the Potency was “inactive”. For CCCCCC1CCC(c2nnc(SCC(C)=O)o2)CC1 (stereo not given), the Potency was “inactive”. For CCOc1cc(/C=N/NC(=O)CN2CCCCC2)ccc1O, the Potency was “inactive”. With CCO/C=C1\C(=O)N(c2ccc(OCC)cc2)C(=O)c2ccccc21 the Potency was “inactive”. In the case of O=C1c2ccccc2C(=O)N1CCCc1nc(-c2ccccc2)no1, the Potency is reported as “inactive”. For NC(=O)C1CC=CCC1C(=O)OCC(Cl)=C(Cl)Cl (stereo not given), the Potency was “inactive”.
